Paper PMC4336329 (PLoS ONE, 2015)
Screen size: about 310,000 compounds; about 14,000 (4.5%) showed an effect of 50% or more. The effect is printed as a negative number. This excerpt belongs to a sample that is enriched for strong results.

Target: human ether-à-go-go-related gene (hERG) potassium channel (human, UniProt Q12809)
Assay: primary screen, population patch clamp on CHO cells stably expressing hERG; higher = less effect of the substance
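Further: peak tail current of the secondary pulse compared with the same well before compound.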

Chain of human ether-à-go-go-related gene (hERG) potassium channel (Q12809 whole entry, looked up): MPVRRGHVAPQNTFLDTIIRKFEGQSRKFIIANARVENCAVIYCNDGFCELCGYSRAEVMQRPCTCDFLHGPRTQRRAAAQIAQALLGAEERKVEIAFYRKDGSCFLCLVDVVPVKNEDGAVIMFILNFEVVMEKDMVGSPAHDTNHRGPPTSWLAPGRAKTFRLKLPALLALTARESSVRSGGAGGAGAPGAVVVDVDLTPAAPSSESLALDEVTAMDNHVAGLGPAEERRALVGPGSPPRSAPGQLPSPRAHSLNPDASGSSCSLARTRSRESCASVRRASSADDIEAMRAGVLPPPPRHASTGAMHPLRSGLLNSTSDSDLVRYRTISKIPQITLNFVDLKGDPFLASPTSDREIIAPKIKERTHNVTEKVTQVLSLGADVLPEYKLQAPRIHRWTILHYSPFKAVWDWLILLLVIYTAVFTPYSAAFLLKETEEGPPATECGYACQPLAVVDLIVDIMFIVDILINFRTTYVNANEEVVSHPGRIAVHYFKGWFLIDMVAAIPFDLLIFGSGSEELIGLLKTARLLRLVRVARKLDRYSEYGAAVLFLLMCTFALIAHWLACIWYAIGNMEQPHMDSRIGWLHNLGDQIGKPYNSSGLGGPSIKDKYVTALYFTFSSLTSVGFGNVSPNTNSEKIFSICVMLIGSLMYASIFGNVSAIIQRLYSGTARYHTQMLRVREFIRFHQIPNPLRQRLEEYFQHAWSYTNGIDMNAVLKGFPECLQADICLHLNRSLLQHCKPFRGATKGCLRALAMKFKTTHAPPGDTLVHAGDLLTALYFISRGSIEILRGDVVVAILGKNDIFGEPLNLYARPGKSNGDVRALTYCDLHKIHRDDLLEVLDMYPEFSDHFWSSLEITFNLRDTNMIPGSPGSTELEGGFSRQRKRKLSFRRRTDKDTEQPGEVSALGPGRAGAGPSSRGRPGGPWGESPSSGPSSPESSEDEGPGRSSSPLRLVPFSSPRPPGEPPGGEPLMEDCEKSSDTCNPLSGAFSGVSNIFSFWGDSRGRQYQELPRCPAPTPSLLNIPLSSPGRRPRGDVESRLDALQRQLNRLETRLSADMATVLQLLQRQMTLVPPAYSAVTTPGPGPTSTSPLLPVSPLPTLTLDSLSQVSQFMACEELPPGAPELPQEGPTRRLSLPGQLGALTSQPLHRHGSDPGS

Compound	hERG current change (%, negative = inhibition) at 10uM [%]
O=S(=O)(c1cccc(S(=O)(=O)N2CCC(n3nnc4ccccc43)CC2)c1)N1CCCCC1	-55.7
COc1ccc(C2NC(C(=O)O)CS2)cc1COCC(F)(F)F (stereo not drawn)	3.38
COC(=O)c1ccnc(/C=N/O)c1	10.7
CCOC(=O)N1CCN(C(=O)/C(=C/c2cccs2)NC(=O)c2ccc(OC)c(OC)c2)CC1	-71.2
CC(C)(C)n1nnnc1C(c1cccnc1)N1CCN(C2CCCCC2)CC1 (stereo not drawn)	-2.19
COc1ccc(CC(=O)Nc2c(C(=O)N3CCN(c4ccccc4)CC3)oc3ccccc23)cc1OC	-32.4
COc1ccc(/C=N/NC(=O)c2ccc(NC(=O)c3ccccc3Br)cc2)cc1	6.43
Cc1cccc(-c2nnc(SCc3nc4ccccc4[nH]3)n2Cc2ccco2)c1	-48.8
COC(CN(C)C(=O)c1cn(C)c2ccc(S(=O)(=O)N(C)C3CCCCC3)cc2c1=O)OC	10.3
Cc1c(N=Nc2c(O)n(C)c(=O)n(C)c2=O)c(=O)n(-c2ccccc2)n1C	8.74
O=C(c1ccc(OC2CCN(CCc3ccccc3)CC2)cc1)N1CCCC(CO)C1 (stereo not drawn)	-12.4
CC(NC(=O)c1ccc(NC2=NC3CS(=O)(=O)CC3S2)cc1)c1ccccc1 (stereo not drawn)	12.9
COc1cccc(CN(C)CC(O)COc2cc(Cl)ccc2Cl)c1.O=C(O)C(=O)O (stereo not drawn)	-42
CCOC(=O)C1CCN(C(=O)C2CCN(S(=O)(=O)c3cc(Cl)ccc3Cl)CC2)CC1	-30.1
Cc1ccc(Cl)c(OCC(=O)Nc2ccccc2N2CCCCC2)c1	5.15
Cc1c(C(=O)Nc2cccc(S(=O)(=O)N3CCCC3)c2)oc2ccccc12	5.98
Cc1sc2nc(C3CC3)nc(N3CCN(C(=O)c4ccc(F)cc4)CC3)c2c1C.Cl	-69.8
Cc1ccc(S(=O)(=O)Nc2c(C)n(C)n(-c3ccccc3)c2=O)c(C)c1	9.47
O=C1c2ccc(-c3ccc4c(c3)C(=O)N(CCO)C4=O)cc2C(=O)N1CCO	14.6
O=C(NC1CCCCC1)C1CCC(CNS(=O)(=O)c2ccccc2)CC1 (stereo not drawn)	10.3
O=c1[nH]c(=O)n(CCC2=CCCCC2)c(O)c1/C=N/N1CCOCC1	-21.6
CCc1ccc(-c2cc(C(=O)NCCCn3ccnc3)c3ccccc3n2)s1	-73.6
Nc1nc(CSCCO)nc(Nc2ccccc2)n1	9.39

Compound	hERG current change (%, negative = inhibition) at 10uM [%]
Nc1cccnc1S(=O)(=O)c1cccc(C(F)(F)F)c1	5.59
COc1ccc(CCN(C(=O)c2snc(C(N)=O)c2N)C(C)C(=O)NC2CCCCC2)cc1OC (stereo not drawn)	-13.9
COc1ccc(NC(=O)CN(C)C(=O)c2ccc(N3CCCCC3)c([N+](=O)[O-])c2)cc1	-76.8
COc1ccc(S(=O)(=O)Nc2c(NC3CCCCC3)c3ccccc3oc2=O)cc1	-45.2
CCOC(=O)N1CCC(NC(=O)CSCc2nc(-c3cccc(OC)c3)oc2C)CC1	-17.6
CCOC(=O)COc1ccc(S(=O)(=O)N2CCN(c3ccc(F)cc3)CC2)cc1	-60
O=C(Nc1ccc(F)cc1)C1CCCN(S(=O)(=O)c2cccc3cccnc23)C1 (stereo not drawn)	-49.3
CC1CN(CCOc2ccc(F)cc2)CC(C)O1.O=C(O)C(=O)O (stereo not drawn)	6.81
Cc1nnc2ccc(N3CCN(C(=O)c4ccccc4)CC3)nn12	-0.844
OCCC1CN(Cc2nc(-c3ccccc3)cs2)CCN1Cc1ccc(F)cc1 (stereo not drawn)	-69.8
O=C(Cn1cnc2c(oc3ccccc32)c1=O)c1ccccc1	2.38
COc1ccc(C(=O)Nc2ccc(Cl)cn2)cc1S(=O)(=O)N1CCCC1	-48
COc1ccc(OCC(=O)N2CCN(C/C=C/c3ccccc3)CC2)cc1	-58.8
O=C(Nc1cccc(Cl)c1)N1CCN2C(=O)c3ccccc3C12c1ccccc1 (stereo not drawn)	-24.3
CCOC(=O)c1ccc(-c2ccc(CO)o2)cc1	-6.44
COc1cc2[nH]c3c(=O)n(CCN(C(C)C)C(C)C)cnc3c2cc1OC	-13.3
O=C(Nc1cccnc1)c1ccc(Cl)c(S(=O)(=O)N2CCCCCC2)c1	-31.6
COc1ccc(CNC(=O)Nc2ccc([N+](=O)[O-])cc2)cc1	5.47
CS(=O)(=O)N1CCN(C(=O)c2cc(-c3ccncc3)nc3ccc(Cl)cc23)CC1	-12.8
COc1ccc(CCNC(=O)c2ccc(N3CCCC3=O)cc2)cc1OC	15.3
Cc1ccccc1NC(=O)c1ccccc1O	9.03
CSCCC1NC(=S)N(Cc2ccccc2)C1=O (stereo not drawn)	16.3
